Measurements from PMC5540273 (PLoS ONE, 2017).

Assays:
Conditions in all cases: concentration: 1 μM, replicates: in singlicate; n = 1
ALK = tested on: ALK
AMPK-alpha1 = tested on: T1, AMPK-alpha1
T1 construct: gene PRKAA1

AMPK-alpha2 = tested on: T2, AMPK-alpha2
T2 construct: gene PRKAA2

ANKK1 = tested on: ANKK1
ARK5 = tested on: T3, ARK5
T3 construct: gene NUAK1

ASK1 = tested on: T4, ASK1
T4 construct: gene MAP3K5

ASK2 = tested on: T5, ASK2
T5 construct: gene MAP3K6

AURKA = tested on: AURKA
AURKB = tested on: AURKB
AURKC = tested on: AURKC
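Further: KINOMEscan kinase panel screen.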

SMILES	%Inh (ALK)	%Inh (AMPK-alpha1)	%Inh (AMPK-alpha2)	%Inh (ANKK1)	%Inh (ARK5)	%Inh (ASK1)	%Inh (ASK2)	%Inh (AURKA)	%Inh (AURKB)	%Inh (AURKC)
COc1cc(Nc2ccnc3ccc(C(F)(F)F)cc23)cc(OC)c1OC [GW577382]	22%	0%	25%	12%	10%	6%	19%	49%	0%	7%
Cc1nnc(-c2ccc(C)c(-c3ccc(C(=O)O)cc3)c2)o1 [GW608005]	1%	0%	0%	0%	11%	0%	0%	0%	0%	6%
COC(=O)c1c(-c2ccccc2)c2cc(Br)ccc2c(=O)n1Cc1ccc(S(C)(=O)=O)cc1	52%	15%	9%	0%	11%	2%	0%	35%	20%	0%
CCC(=O)c1c(-c2ccccc2)c2cc(Cl)ccc2c(=O)n1Cc1ccc(C(=O)O)cc1	0%	0%	0%	0%	6%	0%	0%	0%	19%	0%
CCS(=O)c1ccc(-c2coc3ccc(-c4nnc(C)o4)cc23)cc1 (centres unmarked)	5%	26%	1%	30%	0%	0%	0%	16%	1%	0%
Nc1nc(N)c2nc(-c3ccccc3)[nH]c2n1 [SKF-12778]	0%	17%	14%	63%	73%	7%	15%	3%	13%	1%
CCc1ccc(-c2ccc3c(c2)-c2nn(C)cc2S(=O)(=O)N3C)cc1	10%	0%	9%	0%	13%	0%	0%	0%	6%	0%
Cc1ccccc1COc1cc(-n2cnc3cc(Cl)ccc32)sc1C(N)=O [GW813349]	23%	0%	3%	26%	0%	18%	0%	26%	2%	31%
